Shown is part of a subset that was picked to be rich in hits.
TbREL1 primary – TbREL1 RNA ligase inhibitors, primary screen, biochemical, FRET fluorescence; RNA-editing ligase 1, mitochondrial (Trypanosoma brucei brucei), P86926; TbREL1 RNA ligation; inhibition, % at 9.66 µM; 89,000 compounds, 0.49% hits;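 active = inhibition above the mean inhibition across all screened compounds plus 3 SD, cut at about 11% in these data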;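 also: 0% = plate median of test wells and 100% = NSC42067 control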
TbREL1 confirm – TbREL1 RNA ligase inhibitors, confirmation, biochemical, FRET fluorescence, triplicate; shares compounds with TbREL1 primary; TbREL1 RNA ligation; inhibition, % at 9.66 µM; 390 compounds, 37% hits;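 active = mean inhibition across replicates above a set limit taken from the earlier primary screen, cut at about 11% in these data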;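 also: 0% = REL1 with substrate and DMSO and 100% = REL1 plus control inhibitor NSC42067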
* hit, by the source's call.

SMILES | TbREL1 primary | others
C[C@@H]1CN([C@@H](C)COC(=O)C(C)(C)C)C(=O)c2cc(NC(=O)Nc3ccccc3)ccc2O[C@@H](C)CCCCO[C@H]1CN(C)S(=O)(=O)c1ccc(F)cc1 | 6
Cc1ccccc1CN1CCCCC(NC(=O)c2ccccc2)C1=O (stereo not given) | 0
C=CCn1c(COc2ccc(C)cc2)nnc1SCC(=O)Nc1ccc(Oc2ccccc2)cc1 | 1
Cn1c(Cn2c(=O)sc3ccccc32)nnc1SCC(=O)N1CCCCCC1 | -2
C[C@@H](NC(=O)Cn1cnc2c(OCc3ccccc3)ncnc21)c1cccc2ccccc12 | -4
O=C(CC1CCCC1)N[C@H](C(=O)N1CCC[C@H]1C(=O)NCCc1ccccc1Cl)c1ccccc1 | 0
CCOc1ccccc1-c1nc(C(N)=O)c2[nH]c(=O)n(-c3ccc(F)cc3)c2n1 | 0
O=C(Nc1ccc(F)cc1)N1CCCN(c2ccc(C(F)(F)F)cn2)CC1 | 25* | TbREL1 confirm=0
Cc1cccc(-n2c(=O)[nH]c3c(C(N)=O)nc(C(C)C)nc32)c1 | 0
O=C(O)CCc1ccc(-c2ccc(F)cc2)n1CCC(=O)O | 34* | TbREL1 confirm=1
Cc1ccccc1CC(=O)Nc1nnc(-c2cccnc2)s1 | -1
COC(=O)c1ccc(N2C(=O)CC(Sc3n[nH]c(C)n3)C2=O)cc1 (stereo not given) | 3
Cc1ccc(OCCOCCN2CCN(C)CC2)c(C(C)(C)C)c1 | -1
OC(COC(c1ccc(Cl)cc1)c1ccc(Cl)cc1)CN1CCCC1 (stereo not given) | 5
COC(=O)[C@]12C[C@H](CC(=O)NCc3ccc(OC)c(OC)c3)C(=O)N(Cc3ccco3)C1=C[C@H](C1CCCC1)O[C@@H]2C | -2
C[C@H]1[C@H](NC(=O)c2cccc(C(F)(F)F)c2)CC[C@@]23CCCN2C(=O)CCC[C@@H]13 | -5
O=C(Nc1nccs1)c1ccccn1 | 15* | TbREL1 confirm=5
COc1ccc(/C(C)=N\NC(=O)c2ccco2)cc1 | 1
CN(C(=O)COC(=O)c1cccs1)c1c(N)n(Cc2ccccc2)c(=O)[nH]c1=O | -1
COC(=O)C1=C(C)N(Cc2ccc(Cl)cc2)C(=S)NC1c1ccc(F)cc1 (stereo not given) | -5
Fc1cccc(CNC2CCC23CCC(c2ccccc2)CC3)c1 (stereo not given) | -1
COc1ccc(CCn2c(C)nc3c(c(=O)c4ccccc4n3C)c2=O)cc1 | 9
CCOc1cccc2sc(N(CCCN(C)C)C(=O)c3ccc(S(=O)(=O)N4CCCCCC4)cc3)nc12 | 15* | TbREL1 confirm=8
COc1ccccc1/C=C/C(=O)NNC(=O)c1cccs1 | 11* | TbREL1 confirm=4
CSc1ccc(C=Nn2c(-c3cc(C)[nH]n3)n[nH]c2=S)cc1 | -6
COC(=O)c1cc(S(=O)(=O)N2CCN(C(C)=O)CC2)cn1C | 5
